Assay outcomes (PubChem)
Sa RN4220 lethal = S. aureus RN4220 growth inhibition; 0.33% of 330,000 active; inhibition, % (test concentration not listed); OD600, 16 h; in the data active = inhibition above about 85%;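 note: plate controls were untreated cells for no effect and reference antibiotic for full effect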
Mtb BioA inh = BioA (M. tuberculosis) enzyme inhibition; purified M. tuberculosis BioA enzyme, plate reader; inhibition, % at 9.99 µM; 0.096% of 360,000 active; AID 602481; in the data active = inhibition above about 40%
Mtb betalactam = beta-lactam sensitization of Mtb H37Rv; M. tuberculosis H37Rv growth with meropenem, percent inhibition; AID 434955; 0.27% of 330,000 active; inhibition, % at 25 µM; call rule not given here;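 note: growth measured after seven days incubation then overnight dye step; 0% = bacteria only wells and 100% = bacteria with antibiotic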
Sa ugtP lethal = kills S. aureus RN4220 lacking UgtP; AID 1259309; growth inhibition, % (no concentration beside the values); 0.54% of 330,000 active; S. aureus RN4220 ugtP deletion, OD600 growth, 16 h; in the data active = growth inhibition above about 68%;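 note: plate controls were untreated wells for no effect and antibiotic for full effect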
PfHsp40 rescue = restores yeast growth despite PfHsp40 toxicity. S. cerevisiae expressing PfHsp40, growth rescue, ATP luminescence. growth rescue, % at 12.5 µM. 0.68% of 340,000 active; in the data active = growth rescue above about 28%, passing the limit was not always enough;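 note: yeast W303a lacking pdr1 and pdr3 grown in galactose medium; growth measured after three days at 30 °C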
An asterisk follows results filed as active; u = inconclusive; x = no result shown. Compounds with a hit are over-represented: about 0.9% of the library has one in this group of screens.

SMILES | Sa RN4220 lethal | Mtb BioA inh | Mtb betalactam | Sa ugtP lethal | PfHsp40 rescue
CCN1CC2C3C(=O)N(Cc4ccccc4)C(=O)C3[C@](Cc3ccccc3)(C1=O)N2C(=O)c1ccc(C(C)(C)C)cc1 (stereo not given in full) | 3 | x | x | 5 | x
COC(=O)C(C)C1C[C@@]1(C)C(NC(=O)OCc1ccccc1)c1ccccc1 (stereo not given in full) | 5 | x | x | -1 | x
Cc1ccc(C=NNc2cn[nH]c(=O)n2)o1 | 6 | x | x | 10 | x
O=C(NN=Cc1ccncc1)c1ccc(OCc2ccccc2)cc1 | -3 | x | x | -6 | x
CCCc1nc2c(ccc3ccccc32)cc1CC | -1 | 0 | u | 83* | 4
CN(C)S(=O)(=O)c1ccc(C(=O)Oc2coc(CSc3ncccn3)cc2=O)cc1 | -4 | x | 4 | -5 | 94*
CC(C)OC(=O)c1ccc(S(N)(=O)=O)o1 | 2 | -2 | -5 | 0 | 3
Cc1cc(C)cc(OCC(=O)OC/C(O)=C(\C#N)c2nc3ccccc3[nH]2)c1 | 2 | x | 64 | -7 | 28*
CC1CN(C(C)CO)C(=O)c2cc(NC(=O)Nc3ccc(C(F)(F)F)cc3)ccc2OC1CN(C)S(=O)(=O)c1cccs1 (stereo not given) | -2 | x | x | -39 | x
CCOc1cc(C=C2SC(=S)NC2=O)ccc1OC(=O)c1ccco1 | 38 | x | x | 38 | x
CCCCCC[n+]1c(-c2ccccc2)csc1Nc1ccccc1 | 0 | x | 9 | 88* | 9
COC(=O)C1CC2CCC(O)CC2N1Cc1ccccc1OC(=O)c1cccs1 (stereo not given) | 2 | x | x | 0 | x
COc1ccc(CCC(=O)NC(C)C)cc1 | 3 | -2 | 7 | -5 | 39*
COc1ccc(C2CC(=O)C=C(c3cc(Br)ccc3OC)C2)cc1 (stereo not given) | 5 | x | x | 3 | x
Cc1cccc(Nc2nc(-c3ccc(O)cc3O)cs2)n1 | -8 | -4 | 5 | -16 | 121*
Cc1cccc(C2C3C(=O)N(Cc4ccccc4)C(=O)C3[C@]3(Cc4ccc(Cl)cc4)C(=O)N(c4cccc(Cl)c4)C(=O)N23)c1 (stereo not given in full) | 9 | x | x | 6 | x
COc1ccccc1C=C1SC(=S)NC1=O | x | x | x | x | 0
CC(=O)c1ccc(OC(=O)C2c3ccccc3Oc3ccccc32)cc1 | 1 | -1 | 76 | 7 | -1
COP1(=O)C=CC(N(Cc2ccccc2)S(=O)(=O)c2ccccc2[N+](=O)[O-])C(C)O1 (stereo not given) | 15 | x | x | 5 | x
Cc1ccc(NC(=O)C(OC(=O)c2ccc(C=O)cc2)c2ccccc2)cc1Cl (stereo not given) | -13 | x | 0 | 90* | 1
O=C1OC(CN2CCOCC2)CN1N=Cc1ccc([N+](=O)[O-])o1 (stereo not given) | 100* | 2 | 6 | 100* | -1
C=CCc1c(C)nc(SC)nc1Nc1ccc(C(C)=O)cc1 | -3 | 54* | 99 | 26 | 1
COc1ccc(OCC(=O)N2CCC(Cc3ccccc3)CC2)cc1 | 2 | 1 | -6 | 3 | 0
C#CCOCCOCCOCCNc1nc(N2CCN(C(=O)CCCCCCCCCCNC(=O)Cn3cc(CCCCCN)nn3)CC2)nc(N2CCN(C(=O)CCCCCCCCCCNC(=O)Cn3cc(C[C@@H](C)O)nn3)CC2)n1 | x | 0 | 31 | x | 38*
COC(=O)C1=C(C)N(c2cc(C)cc(C)c2)/C(=C/c2ccc(O)cc2)C1=O | 89* | x | 21 | 60 | 1
SMILES | Sa RN4220 lethal | Mtb BioA inh | Mtb betalactam | Sa ugtP lethal | PfHsp40 rescue
Cc1ccc(-c2csc3ncnc(N4CCN(S(=O)(=O)c5cccs5)CC4)c23)cc1 | 97* | 0 | 6 | 98* | 122*
O=C(N[C@@H](Cc1ccccc1)C(=O)N[C@@H](Cc1ccccc1)C(=O)O)OCc1ccccc1 | x | -1 | -9 | x | -1
CCOC(=O)c1cc2ccc3ccccc3c2s1 | 12 | 4 | 92 | 88* | 1
COc1ccc(C(=O)NC(=S)NNC(=O)[C@H]2C[C@@H]2c2ccccc2)cc1OC | 30 | x | 9 | 4 | 66*
COC(=O)C1=C(C)N(CC2CC2)C(=NCCN2CCOCC2)NC1c1ccccc1 (stereo not given) | 1 | x | x | -8 | x
CC(=O)C1=C(C)N(CC2CC2)C(=O)NC1c1cccs1 (stereo not given) | 7 | x | x | -1 | x
C[C@]12CCC3c4ccc(O)cc4CCC3C1CC(O)C2O (stereo not given in full) | 6 | x | x | -4 | x
COc1ccc(C(=O)CC(=O)c2ccc(F)cc2)cc1 | 3 | -1 | 13 | 3 | x
O=C1N=C(N2CCCC2C(=O)O)SC1=Cc1ccco1 (stereo not given) | 1 | x | x | -6 | x
Cc1ccc2[nH]c(=O)c(C3C(C#N)=C(N)Oc4c3ccc3cccnc43)cc2c1 (stereo not given) | 8 | 2 | -4 | -14 | 84*
CCCNC(=O)c1ccc2snnc2c1 | 1 | 3 | -3 | 1 | 0
CCCCCCCCC[n+]1cccc2c3ccccc3ccc21 | 100* | x | 91 | 100* | 1
CC1CN(C(C)CO)C(=O)c2cc(NC(=O)c3ccncc3)ccc2OC1CN(C)C(=O)NC1CCCCC1 (stereo not given) | 4 | x | x | 9 | x
Cc1nc2ccccc2c(=O)n1/N=C/c1ccccc1O | x | 1 | -7 | x | 0
Cc1ccc(-n2nnnc2SCC(=O)N2CCc3ccccc3C2)c(C)c1 | -2 | 1 | 9 | 12 | 71*
CC(=O)Oc1ccc2ccccc2c1C(NC(=O)Cc1ccccc1)c1ccc(Cl)cc1 (stereo not given) | -9 | 0 | 6 | -8 | 40*
COc1ccc(Cl)cc1CN1CCN(c2nc(C)cc(C)c2C#N)CC1 | 99* | 8 | 37 | 100* | 0
O=C([O-])c1cc(-c2ccccc2)cc(-c2ccccc2)[n+]1CCc1ccc(Cl)cc1 | 88* | 1 | x | 100* | 1
N#Cc1ccc(C(=O)Nc2nnc(-c3cccs3)o2)cc1 | 51 | -2 | 97 | 33 | 0
O=C(N/N=C/c1ccccc1O)c1cccc2ccccc12 | x | 1 | 11 | x | 32*
COc1cccc(-n2nc(C#N)c(Cl)cc2=O)c1 | 40 | x | x | 10 | 52*
S=C1NC[C@H](c2ccccc2)N1CCCCC1CCCCC1 | x | -2 | -1 | x | 330*
CC(=O)c1ccc(Oc2ccc(C(=O)c3ccc(C)c(C)c3)cc2[N+](=O)[O-])cc1 | -6 | -2 | 1 | 0 | 0
COC(=O)C(O)(c1ccc(NC(=S)NC(=O)c2ccc(Cl)cc2Cl)cc1)C(F)(F)F (stereo not given) | 5 | x | -2 | 86* | 0
COc1ccc(OCC(=O)NNC(=S)NC(=O)C2CCCCC2)cc1 | x | 1 | u | x | 346*
CC(C)(C)c1cc(C(=O)NN=Cc2ccc(O)cc2)n(-c2ccccc2)n1 | 6 | x | x | 10 | x
COc1ccc(C2CC(=O)C=C(c3ccc(Oc4ccccc4)cc3)C2)cc1OC (stereo not given) | 2 | x | x | 17 | x
CC(=Cc1ccc(C(=O)O)cc1)c1ccc2c(c1)C(C)(C)CCC2(C)C | 77 | x | x | 99* | x
